Data published in PubChem BioAssay (NCATS).
Records with an inconclusive call do not appear. Where a call stands in place of a potency, no number is given. Calls of active or inactive are those of the source. Calls come from the whole dose curve; as a rule, active = well fitted inhibition curve with a large enough effect; inconclusive = small, poorly fitted or top-dose-only effect; inactive = no such curve, though single readings can be large or run the other way.

Assay: HTS Assay for Allosteric Antagonists of the Human D2 Dopamine Receptor: Hit Validation in HTRF (AID 624455);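 note: stable D1 dopamine receptor cell line scored for blocking the D1 response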
Settings: Cells stably expressing D1 dopamine receptor, inhibition mode; series mostly up to 46.1 µM
Text: Dopamine receptors (DARs) are involved in the etiology and/or therapy of a number of neuropsychiatric and endocrine disorders. For instance, all receptor-based antiparkinsonian drugs work via stimulating the D2 DAR subtype whereas all FDA-approved antipsychotic agents are antagonists of this receptor. […] There are three different types of allosteric modulators that we are seeking, two of which will stimulate or augment receptor signaling, allosteric agonists and potentiators, while the third, allosteric antagonists, will attenuate receptor signaling. The present primary screening assay measures compound antagonism after an EC80 addition of dopamine by tracking calcium flux in a […], inducible Hek293 Trex D2 cell line. This assay measures activity of the hits in the D1 HTRF assay.
NIH Chemical Genomics Center [NCGC]
NIH Molecular Libraries Probe Centers Network [MLPCN]
Assay Submitter (PI): David Sibley
Cells stably expressing the D1 dopamine receptor will be run in an HTRF assay and compounds will be examined for the ability to inhibit the D1 mediated response.
Potency is the fitted concentration of half-maximal effect.

Row | Structure (SMILES) | Potency
1 | CCCCCCCCc1ccc(-c2ccc(C(=O)O)cc2)cc1 | inactive
2 | O=C1/C(=C/c2ccsc2)CC/C1=C\c1cccs1 | inactive
3 | NC[C@H]1O[C@@H](n2cnc3c(N)ncnc32)[C@H](O)[C@@H]1O | inactive
4 | CC12C(=O)OC(=O)C1(C)C1CCC2O1 (stereo not given) | inactive
5 | CCCn1c(=O)c2[nH]c(-c3ccc(OCC(=O)NCCN)cc3)nc2n(CCC)c1=O | inactive
6 | C#CCN1C(C)=C(C(=O)OC)C(c2cccc([N+](=O)[O-])c2)C(C(=O)OCC)=C1C (stereo not given) | inactive
7 | COc1ccc(NC(=O)/C=C/c2ccc(Cl)cc2)cc1 | inactive
8 | NO | inactive
9 | O=C(c1ccc(Cl)cc1)N1CCN(c2ccc([N+](=O)[O-])c3ncccc23)CC1 | inactive
10 | CC(C)CC(NP(=O)(O)O[C@@H]1O[C@@H](C)[C@H](O)[C@@H](O)[C@H]1O)C(=O)NC(Cc1c[nH]c2ccccc12)C(=O)O (stereo not given in full) | inactive
11 | NC(=S)c1ccc[n+]([C@@H]2O[C@@H](COP(=O)([O-])OP(=O)(O)OC[C@H]3O[C@@H](n4cnc5c(N)ncnc54)[C@H](OP(=O)(O)O)[C@@H]3O)C(O)C2O)c1 (stereo not given in full) | inactive
12 | O=[N+]([O-])c1ccc2c(c1)S(=O)(=O)C=C2 | inactive
13 | Oc1cc(O)cc(/C=C/c2ccc(O)c(O)c2)c1 | inactive
14 | COc1ccccc1N1CCN(CCN(C(=O)c2ccc(I)cc2)c2ccccn2)CC1 | inactive
15 | NCC1OC(O[C@H]2[C@H](O)[C@@H](OC3C(O)C(N)CC(N)C3OC3OC(CO)C(O)C(O)C3N)O[C@@H]2CO)C(N)C(O)C1O (stereo not given in full) | inactive
16 | CC[C@@H](C)[C@H]1O[C@]2(CC[C@H]1C)C[C@@H]1C[C@@H](CC=C(C)[C@@H](O[C@H]3C[C@H](OC)[C@@H](O[C@H]4C[C@H](OC)[C@@H](O)[C@H](C)O4)[C@H](C)O3)[C@@H](C)C=CC=C3CO[C@@H]4[C@H](O)C(C)=C[C@@H](C(=O)O1)[C@]34O)O2 | inactive
17 | O=C(O)/C=C/C(O)c1ccc(Cl)cc1 (stereo not given) | inactive
18 | Oc1ccc(C2CNCc3sccc32)cc1O (stereo not given) | 0.146 µM (active)
19 | Clc1ccc(N2CCN(Cc3c[nH]c4ncccc34)CC2)cc1 | inactive
20 | C[N+]1(C)C2CC(OC(=O)[C@H](CO)c3ccccc3)CC1C1OC12 (stereo not given in full) | inactive

Row | Structure (SMILES) | Potency
21 | Cc1cc2c(cc1Cl)N(C(=O)Nc1ccc(Oc3cccnc3C)nc1)CC2 | inactive
22 | CCOC(=O)N1CCN(/[N+]([O-])=N/Oc2ccc([N+](=O)[O-])cc2[N+](=O)[O-])CC1 | inactive
23 | OC[C@H]1O[C@@H](n2cnc3c(NC4CCCC4)ncnc32)[C@H](O)[C@@H]1O | inactive
24 | Nc1nc(SCc2ccc([N+](=O)[O-])cc2)c2ncn([C@@H]3O[C@H](CO)[C@@H](O)[C@H]3O)c2n1 | inactive
25 | N#C/C(=C\c1ccc(O)c(O)c1)C(=O)NCc1ccccc1 | inactive
26 | CN(C)c1ccc(/C=C2\C(=O)Nc3ccccc32)cc1 | inactive
27 | Clc1ccc(N2CCN(Cc3cc4ccccn4n3)CC2)cc1 | inactive
28 | CNC(=O)[C@H]1O[C@@H](n2cnc3c(NCc4ccc(N)cc4)ncnc32)[C@H](O)[C@@H]1O | inactive
29 | Cc1ccc(S(=O)(=O)/C=C/C#N)cc1 | inactive
30 | NS(=O)(=O)C#Cc1ccccc1 | inactive
31 | CC(COc1ccc(/C=C/c2ccccc2)cc1)[N+](C)(C)C (stereo not given) | inactive
32 | CN(C)C(N)=NCCC[C@H](N)C(=O)O | inactive
33 | NC(=O)C1=CN(C2OC(COP(=O)(O)OP(=O)(O)OC[C@H]3O[C@@H](n4cnc5c(N)ncnc54)[C@H](OP(=O)(O)O)[C@@H]3O)C(O)C2O)C=CC1 (stereo not given in full) | inactive
34 | CC(C)NCC(O)COc1cccc2ccccc12 (stereo not given) | inactive
35 | COc1cc2c(CCNC(C)=O)c[nH]c2cc1Cl | inactive
36 | N#C/C(=C\c1ccc(O)c(O)c1)C(=O)c1ccc(O)c(O)c1 | inactive
37 | Cn1cc(C2=C(c3ccc(Cl)cc3Cl)C(=O)NC2=O)c2ccccc21 | inactive
38 | Ic1ccc(N2CCN(Cc3c[nH]c4ncccc34)CC2)cc1 | inactive
39 | COc1ccccc1N1CCN(CCCCNS(=O)(=O)c2cccc3c(N(C)C)cccc23)CC1 | inactive
40 | COC(=O)c1c(C)[nH]c(C)c1C(=O)c1ccccc1Cc1ccccc1 | inactive
